Shown are actives, neighbours in structure and some others; about 12% of the full set was active somewhere.
Pf growth 96h – P. falciparum growth inhibition at 96 hours | P. falciparum luciferase reporter growth, 96 h | Potency, µM (top dose mostly 28.7 µM), for inactives: top-dose activity change, negative = inhibition, most hits filed as inhibitors | 6.9% of 320,000 active | AID 504834; also: % is scaled to controls: 0 for no effect and ±100 for the full control effect
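Two parasite generations (96 h, 37 C, 5% CO2) of compound exposure in infected erythrocytes (0.05% parasitemia, 2% hematocrit). Luciferase-reporter P. falciparum; decreased luminescence indicates inhibited growth, aimed at apicoplast-acting delayed death.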
Pf growth 48h – inhibits P. falciparum growth in the first generation, 48 h | Potency, µM (top dose mostly 28.7 µM), inactives show top-dose activity change, negative = inhibition, usual class: inhibitors | 5.9% of 310,000 active | P. falciparum luciferase growth in erythrocytes, 48 h; also: % is scaled to controls: 0 for no effect and ±100 for the full control effect
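Parasite viability was followed by luminescence of a genomically integrated firefly luciferase. Cultures held 0.1% parasitemia at 2% hematocrit (final), incubated under 5% CO2 at 37 C.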
Sm TGR inh – inhibitors of Schistosoma mansoni thioredoxin glutathione reductase; 3% of 360,000 active; Potency, µM (titrated, usually from 114 µM), inactives show top-dose activity change, negative = inhibition, hits mostly inhibitors; Q962Y6; purified TGR, DTNB reduction, TNB absorbance 405 nm; also: % is scaled to controls: 0 for no effect and ±100 for the full control effect; nearly all actives have a fitted effect of over 60% in size
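First, TGR (20 nM dispensed) and NADPH were mixed with compound. Second, a 15 min room-temperature incubation followed. Third, further NADPH and then DTNB were added to start the reaction. Finally, TNB absorbance was monitored kinetically.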
AmpC detergent – AmpC beta-lactamase inhibition with detergent present | P00811 | AmpC hydrolysis of nitrocefin, absorbance 480 nm, 0.01% Triton | Potency, µM (titrated, usually from 114 µM), for inactives: at the top dose activity change, negative = inhibition, usual class: inhibitors | 0.041% of 370,000 active | AID 485294;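 also: 0% = no-compound wells and -100% = no-enzyme wells; nearly all actives have a fitted effect of over 25% in size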
Target sequence (P00811 whole entry, looked up): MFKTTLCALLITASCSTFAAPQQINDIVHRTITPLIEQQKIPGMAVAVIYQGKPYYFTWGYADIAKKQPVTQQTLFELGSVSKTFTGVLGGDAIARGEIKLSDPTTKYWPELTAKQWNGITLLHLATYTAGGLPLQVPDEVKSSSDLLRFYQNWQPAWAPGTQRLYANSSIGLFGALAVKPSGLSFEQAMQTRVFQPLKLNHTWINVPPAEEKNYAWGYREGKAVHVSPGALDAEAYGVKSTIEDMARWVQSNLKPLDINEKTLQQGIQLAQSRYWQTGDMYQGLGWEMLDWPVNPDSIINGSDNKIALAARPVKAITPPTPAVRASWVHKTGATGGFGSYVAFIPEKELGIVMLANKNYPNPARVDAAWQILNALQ
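AmpC (5.3 nM in the dispensed reagent) in 20 mM phosphate pH 7.0 with 0.01% (detergent screen) or 0.0001% Triton X-100 was preincubated with compounds for 15 min at room temperature. Nitrocefin was then added from an 800 uM solution, and hydrolysis was followed at 480 nm.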
SARS PLP yeast – inhibitors of SARS-CoV papain-like protease in yeast; S. cerevisiae expressing SARS-CoV PLpro, growth rescue; Potency, µM (doses to about 32.9 µM), inactives show at the highest dose activity, positive = growth rescue, most hits filed as activators; 0.19% of 330,000 active; calls by dose curve; also: 0% is about no effect; nearly all actives have a fitted effect of over 55% in size
AmpC no deterg – inhibitors of E. coli AmpC beta-lactamase without detergent; AmpC nitrocefin hydrolysis, absorbance 480 nm, 0.0001% Triton; AID 485341; Potency, µM (doses to about 57.1 µM), inactives show at the top dose activity change, negative = inhibition, most hits filed as inhibitors; 0.52% of 330,000 active;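 also: plate controls were no compound for no effect and no enzyme for full effect; nearly all actives have a fitted effect of over 20% in size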
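AmpC (5.3 nM in the dispensed reagent) in 20 mM phosphate pH 7.0 with 0.01% (detergent screen) or 0.0001% Triton X-100 was preincubated with compounds for 15 min at room temperature. Nitrocefin was then added from an 800 uM solution, and hydrolysis was followed at 480 nm.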
Numbers without * were called inactive; ? = inconclusive; · = no result shown; [ ] = remark or other dose. Unless noted, calls follow the shape of the dose curve; as a rule, active = well fitted curve in the direction sought with a large enough effect; inconclusive = small, poorly fitted or top-dose-only effect, or another doubt; inactive = no such curve, though single readings can be large; an effect the other way counts as inactive or inconclusive. Potency is read from the fitted curve at half-maximal effect.

SMILES	Pf growth 96h	Pf growth 48h	Sm TGR inh	AmpC detergent	SARS PLP yeast	AmpC no deterg
Cc1cccc(NC(=O)c2oc3ccc(S(=O)(=O)N(C)C4CCCCC4)cc3c2C)c1C	·	·	-0.2%	-5.7%	·	·
O=C(COC(=O)c1ccc(S(=O)(=O)N2CCCC2)cc1)NCc1ccco1	39.4%	29.1%	39.8µM*	0.2%	-0.1%	-7.1%
CCc1nc(N2CCC(C)CC2)c2oc3ccccc3c2n1	-2.7%[5.75 µM]	?	-11.0%	?	0.4%	30.5%
O=C(O)c1ccc(S(=O)(=O)N(Cl)Cl)cc1	-11.3%	-5.0%	·	·	·	·
COc1ccccc1S(=O)(=O)Cc1ccc(C(=O)NC2CCCCC2)o1	21.6%	?	39.8µM*	-2.4%	1.0%	-1.0%
COC(=O)c1cc(S(=O)(=O)NCc2cccs2)c[nH]1	11.7µM*	2.9%	6.9%	0.2%	1.0%	-1.8%
COc1cccc(-c2nc(C(=O)NCCCN3CCOCC3)cc3c2[nH]c2ccccc23)c1	8.28µM*	13.1µM*	0.5%	?	-5.7%	320.6%
Cc1ccc(-n2c(SCC(=O)Nc3ccc(Cl)cc3)nc(O)cc2=O)cc1	?	?	-11.5%	-5.2%	0.6%	7.08µM*
C=CCN1c2ccc(Br)cc2C(=O)CS1(=O)=O	36.7%	30.1%	-0.2%	-1.3%	1.8%	3.98µM*
Cc1ccc(OCc2nnc(SCc3ccc(C#N)cc3)n2-c2ccc(C)cc2)cc1	·	13.1µM*	5.8%	-0.3%	-11.5%	27.6%
O=C(Nc1cccc(F)c1)c1cccnc1NCCc1ccccc1	?	-12.3%	-5.7%	?	-80.3%	-16.8%
O=C(CNC(=O)c1ccccc1)N/N=C/c1ccc([N+](=O)[O-])s1	4.15µM*	?	?	-14.4%	5.7%	-26.7%
CCOc1ccc(NC(=O)Cn2cc(C(=O)c3ccc(CC)cc3)c(=O)c3ccc(C)nc32)cc1	·	·	5.7%	2.9%	·	·
Cc1nn(C)cc1CN1CCCC(C(=O)c2ccc(-c3ccccc3)c(F)c2)C1 (configuration not stated)	0.0%	14.7µM*	-10.5%	-2.2%	-0.8%	141.3%
Cc1ccc(-c2nc3scc(CCNC(=O)Cc4ccc(Cl)cc4)n3n2)cc1	·	·	-5.6%	3.9%	·	·
CC1Oc2ccccc2N(CC(=O)N2CCc3ccccc32)C1=O (configuration not stated)	-16.9%	-2.8%	-5.8%	?	6.3%	0.2%
COc1cccc(S(=O)(=O)NCc2ccc(C(=O)Nc3cccc(Cl)c3)cc2)c1	9.28µM*	·	-2.1%	?	-0.6%	-51.9%
CC(C)CC(=O)NC(=S)Nc1nc(-c2cccc3ccccc23)cs1	13.1µM*	-5.7%	49.1%	-0.3%	3.0%	-28.6%
COc1ccccc1N1CCN(C(=O)c2ccc3[nH]c4c(c3c2)CCCC4)CC1	11.7µM*	0.0%	1.8%	-2.8%	-7.6%	72.6%
Cc1c(C(=O)N2CCCC2)oc2c1-c1nn(CC(=O)NCc3cccc(Br)c3)cc1CC2	·	·	-11.7%	-3.9%	·	·
NCCCCCNC(=O)c1[nH]cnc1C(=O)N[C@@H](Cc1ccccc1)C(=O)OCc1ccccc1	·	·	·	·	4.5%	62.7%
CNC(=O)c1cccc(NC(=O)c2cc(-c3ccccc3)nc3c2cnn3C(C)C)c1	?	4.65µM*	-4.8%	-4.0%	-1.1%	93.0%
CCN(C(=O)COC(=O)c1cccn1C)C1CCS(=O)(=O)C1 (configuration not stated)	29.2%	0.3%	-3.5%	2.7%	-3.3%	-18.5%
COc1cc(NC(=O)C(CC(C)C)NS(=O)(=O)c2ccc3c(c2)CCCC(=O)N3)cc(OC)c1 (configuration not stated)	·	·	2.6%	0.0%	·	·
CC(/C=N/n1c(-c2n[nH]c3c2CCC3)n[nH]c1=S)=C\c1ccco1	17.2%	0.0%	35.5µM*	-0.8%	-0.5%	-42.9%
SMILES	Pf growth 96h	Pf growth 48h	Sm TGR inh	AmpC detergent	SARS PLP yeast	AmpC no deterg
Cc1ccc(OCC(=O)NC2CCS(=O)(=O)C2)cc1 (configuration not stated)	35.1%	·	6.3%	2.9%	10.5%	-12.0%
COc1ccc(S(=O)(=O)N2CCOCC2)cc1NC(=O)c1ccccc1-c1ccc(C(F)(F)F)cc1	?	?	-10.1%	-4.3%	4.5%	-14.1%
CC1CCCN(C2=C(NS(=O)(=O)c3ccc(Cl)cc3)C(=O)c3ccccc3C2=O)C1 (configuration not stated)	11.7µM*	?	-25.1%	8.0%	-8.2%	-46.4%
Cc1cccc(OCCn2c(SCC(N)=O)nc3ccccc32)c1	·	·	-1.3%	6.9%	·	·
O=C(NCc1ccco1)[C@@H]1CCCN1C(=O)c1cccs1	·	-5.9%	39.8µM*	-2.4%	3.0%	-12.1%
Cc1ccc(NC2CC(=O)N(c3ccc(C)cc3)C2=O)cc1 (configuration not stated)	·	28.5%	-27.9%	-0.7%	-6.7%	-2.2%
NNc1nc(-c2ccccc2)cc(-c2ccccc2)n1	4.9%	?	·	-4.4%	-3.0%	-21.6%
COc1ccc(OC)c(NC(=O)c2cc3c(=O)oc4ccccc4c3s2)c1	·	·	3.8%	7.8%	·	·
CCC12CN(C(=O)c3ccco3)CC(CC)(CN(C(=O)c3ccco3)C1)C2=O	-14.6%	?	-2.1%	-4.8%	2.8%	-4.9%
O=C(Nc1cccc2ccccc12)N1CCOCC1	0.1%	8.9%	5.9%	-6.9%	-0.5%	-22.8%
Cc1cccc(OCC(=O)Nc2ccc(N3CCN(C(=O)c4ccco4)CC3)cc2)c1	4.0%	9.28µM*	12.2%	-4.8%	2.5%	28.3%
CCOC(=O)N/N=C\c1ccc(OC/C=C/c2ccccc2)c(OC)c1	50.3%	1.85µM*	2.7%	5.8%	-2.0%	-22.6%
COc1ccc2nc(NC(C)=O)sc2c1	·	142.0%	-23.1%	1.7%	0.1%	-22.2%
O=C(O)CC1(CC(=O)Nc2cccc(C(=O)O)c2)CCCC1	10.1%	56.3%	4.3%	2.2%	2.2%	-13.8%
CCOc1cc(CNCCCN2CCOCC2)ccc1OCC(=O)Nc1cccc2ccccc12	2.62µM*	2.94µM*	-6.1%	-9.0%	-2.8%	52.0%
O=C(CCC(=O)OCC(F)(F)C(F)F)Nc1ccccc1F	?	-4.9%	-3.3%	5.9%	2.3%	-17.4%
